From the supplement of paper PMC7380943
Structures can show the parent of a compound that is named as a salt.

system: CLZ3 (HCA2 human fibroblast dual HR-NHEJ reporter); assay: HR repair efficiency (tdTomato+ cells) relative to control (log10 fold); higher = more homologous recombination; conditions: 5 µM; doxycycline 0.5 ug/mL
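Note: compound given one day before doxycycline, which switches on I-SceI endonuclease expression to create double-strand breaks within the integrated reporter.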

SMILES | HR repair efficiency (log10)
CCCCCCCCCCCCCCCC(=O)O [Palmitic Acid] | 0.0657
C=C(C)[C@@H]1CC[C@]2(C(=O)O)CC[C@]3(C)[C@H](CC[C@@H]4[C@@]5(C)CCC(=O)C(C)(C)[C@@H]5CC[C@]43C)[C@@H]12 [Liquidambaric Acid] | 0.0487
C=CCc1ccc(O)c(OC)c1 [Eugenol] | -0.0172
CC(C)(C)NCC(O)c1ccc(O)c(CO)c1 (centres undefined) [Salbutamol Sulfate] | -0.085
C=C(C)C(=O)Cc1c(OC)ccc2ccc(=O)oc12 [Murrayone] | -0.312
COc1ccc(-c2cc(=O)c3c(O)c(OC)c(O)cc3o2)cc1 [Pectolinarigenin] | -0.0222
CCOC(=O)/C=C/c1ccc(O)c(O)c1 [Ethyl Caffeate] | 0.0777
CC(=O)O[C@@H]1CC[C@@]2(C)[C@@H](CC[C@]3(C)[C@@H]2C(=O)C=C2[C@@H]4[C@@H](C)[C@H](C)CC[C@]4(C)CC[C@]23C)[C@@]1(C)C(=O)O [3-Acetyl-11-Keto-Beta-Boswellic Acid] | -0.0515
CC(CC(=O)C[C@@H](C)[C@H]1CC(=O)[C@@]2(C)C3=C(C(=O)C[C@]12C)[C@@]1(C)CCC(=O)C(C)(C)[C@@H]1C[C@@H]3O)C(=O)O (some centres undefined) [Ganoderic Acid D] | -0.241
